This is an account of results in the supplement of paper PMC5919970.

SMILES strings stand for the structures. Structures can show the parent of a compound that is named as a salt. In all, about 2,000 compounds were measured (“fractional viability relative to vehicle”: median about 0.92, lowest 2% from about 0.11 on). Shown is part of a subset that was picked to be rich in the lowest values.

In this test the test system is TYKNU. The test is described as follows: fractional viability relative to vehicle; TYKNU is a high-grade serous ovarian cancer line; higher = less growth inhibition. The settings on record: 72 h, genotype: OPA1 knockout (sgOPA1 #2). Put shortly:
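TYKNU control cells or lentiCRISPRv2 knockout derivatives were plated at 500 cells per well in duplicate into drug-stamped 384-well plates holding a ~2100-compound library at 2 or 10 μM. Culture was in RPMI 1640 with 10% FBS at 37 °C in 5% CO2, with 72 h of drug treatment. Viability was measured by Cell Titer Glo luminescence, and the averaged duplicate treatment wells were normalised to duplicate control wells at the same plate position.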

`CC(C)[C@H](N)C(=O)OCC(CO)OCn1cnc2c(=O)[nH]c(N)nc21` (stereo partly drawn) [Valganciclovir HCl]: the fractional viability runs as follows: (2uM) 0.846; (10uM) 0.832.
On the same counts, the results for `C=C1C(=O)O[C@@H]2/C=C(\C)CC/C=C(\C)CC[C@@H]12` [Costunolide] are 1.15 and 0.522.
On the same counts, the results for `COc1cc2c(cc1OC)CN(CCc1ccc(NC(=O)c3cc(OC)c(OC)cc3NC(=O)c3cnc4ccccc4c3)cc1)CC2` [Tariquidar] are 0.891 and 0.459.
On the same counts, the results for `Cc1c(CN2CCN(C(=O)[C@H](C)O)CC2)sc2c(N3CCOCC3)nc(-c3cnc(N)nc3)nc12` are 0.392 and 0.376.
Turning to `COc1cc(N2CCC(N)CC2)ccc1Nc1ncc(Cl)c(-c2c[nH]c3ccccc23)n1`, the fractional viability (2uM) worked out at 0.672 and the fractional viability (10uM) came out at 0.177.
For `CC(=O)c1cc2c(o1)C(=O)c1ccccc1C2=O` [Napabucasin] the same measures were 0.0542 and 0.0318.
For `NS(=O)(=O)NCCNc1nonc1/C(=N/O)Nc1ccc(F)c(Br)c1` the same measures were 0.817 and 0.783.
In the case of `Cc1cc(CS(=O)(=O)c2ccccc2)cc(OCc2ccc(CN3CCC[C@@H]3CO)cc2)c1`, the fractional viability worked out at 0.843 (2uM) and 0.875 (10uM).
For `CS(=O)(=O)c1ccc(-c2nnc(/C=C/c3nnc(-c4ccc(C#N)cc4)o3)n2-c2ccccc2Cl)nc1` the same measures were 1.11 and 1.03.
On the same counts, the results for `O=C(c1ccc(Nc2nccc(-c3cc4ccccc4s3)n2)cc1)N1CCC(N2CCCC2)CC1` [IKK-16 (IKK Inhibitor VII)] are 0.74 and 0.0971.
On the same counts, the results for `O=C(NNc1ccccc1)c1ccncc1` are 0.769 and 0.792.
In turn, `COC[C@H](NC(=O)c1cnc(C)s1)C(=O)N[C@@H](COC)C(=O)N[C@@H](Cc1ccccc1)C(=O)[C@@]1(C)CO1` [Oprozomib (ONX 0912)] registered a fractional viability (2uM) of 0.153 and a fractional viability (10uM) of 0.136.
For `COc1cc(Nc2c(C#N)cnc3cc(OCCCN4CCN(C)CC4)c(OC)cc23)c(Cl)cc1Cl` [Bosutinib (SKI-606)] the same measures were 0.995 and 0.284.
For `CC(C)C[C@@H]1NC(=O)[C@@H](C(C)C)NC(=O)[C@@H]2CCCN2C(=O)[C@@H](CC(=O)O)NC(=O)[C@@H](Cc2c[nH]c3ccccc23)NC1=O` the same measures were 0.722 and 0.866.
On the same counts, the results for `Cc1cc(C(N)=O)ccc1-n1c(CCC(=O)O)ccc1-c1ccc(-n2ccnc2)cc1` are 0.877 and 0.84.
With `C/C=C1\NC(=O)[C@H]2CSSCC/C=C/[C@H](CC(=O)N[C@H](C(C)C)C(=O)N2)OC(=O)[C@H](C(C)C)NC1=O` [Romidepsin (FK228, Depsipeptide)], the fractional viability runs as follows: (2uM) 0.0685; (10uM) 0.0492.
On the same counts, the results for `CN1CCC(COc2cnc(-c3cccc(Cn4nc(-c5cccc(C#N)c5)ccc4=O)c3)nc2)CC1` are 0.78 and 0.216.
On the same counts, the results for `O=C(CSc1nc2c(c(=O)n1-c1ccccc1)SCC2)Nc1ccc(-c2ccccc2)cn1` are 1.09 and 0.948.
On the same counts, the results for `CC1(C)S[C@@H]2[C@H](NC(=O)[C@H](NC(=O)N3CCN(S(C)(=O)=O)C3=O)c3ccccc3)C(=O)N2[C@H]1C(=O)O` [Mezlocillin Sodium] are 0.892 and 0.979.
As for `Oc1ccc(-c2nc(-c3ccc(F)cc3)c(-c3ccncc3)[nH]2)cc1`, the fractional viability (2uM) worked out at 1.48 and the fractional viability (10uM) worked out at 1.09.
For `CN1CCC(CNc2ccc3ncc(-c4cccc(OC(F)(F)F)c4)n3n2)CC1` [SGI-1776 free base] the same measures were 0.888 and 0.107.
On the same counts, the results for `CN1CCN(c2ccc(C(=O)Nc3n[nH]c4ccc(Cc5cc(F)cc(F)c5)cc34)c(NC3CCOCC3)c2)CC1` [Entrectinib (RXDX-101)] are 0.712 and 0.113.
For `CCC[C@H](Nc1nc(-c2ccc(NC(=O)NCC)c(OC)c2)ncc1C)c1cccnc1` [CYT997 (Lexibulin)] the same measures were 0.378 and 0.361.
In turn, `Cc1nc(C#Cc2ccnc(Cl)c2)c(C)n1-c1ccc(OC(F)(F)F)cc1` displayed a fractional viability (2uM) of 1.08 and a fractional viability (10uM) of 0.815.
